Among the test systems are SK-MEL-2 melanoma; EKVX NSCLC; SN12C renal; UO-31 renal; TK-10 renal; ACHN renal; CAKI-1 renal; A498 renal; CCRF-CEM leukemia; MOLT-4 leukemia; RPMI-8226 leukemia; OVCAR-8 ovarian; OVCAR-5 ovarian; OVCAR-4 ovarian; SK-OV-3 ovarian; IGROV1 ovarian; OVCAR-3 ovarian; NCI/ADR-RES ovarian; HS 578T breast.
Common to all, as to experiment: NCI-60 one-dose screen, 48 h (100 = growth as untreated, 0 = no growth, -100 = all killed)
Holding throughout (conditions): 10 µM unless noted

This is part of a sample that, as a whole, favours compounds with a hit. Of some 83,000 tested, about 20% had one in any assay.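 Cells were grown in 96-well plates and exposed to the test compound at a single concentration for 48 hours; results are reported as percent growth, with values below 10 considered active.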 Values without a mark were called inactive. Activity calls are given as the source filed them.

With `O=C(c1ccccc1)c1c(/C=C/c2ccccc2)nc2ccccc2c1/C=C/c1ccc(Br)cc1`, the growth is 110% in the experiment with SK-MEL-2 melanoma; 102% with EKVX NSCLC; 92.7% with SN12C renal; 68.2% in the experiment with UO-31 renal; 107% with TK-10 renal; 97% with ACHN renal. The growth in the experiment with CAKI-1 renal is 80.9%; with A498 renal, 79.9%; with CCRF-CEM leukemia, 97%; with MOLT-4 leukemia, 94.6%; in the experiment with RPMI-8226 leukemia, 104%; with OVCAR-8 ovarian, 102%. Besides, the growth is 103% in the experiment with OVCAR-5 ovarian; 88% in the experiment on OVCAR-4 ovarian; 96.3% with SK-OV-3 ovarian; 103% with IGROV1 ovarian; 89.4% in the experiment on OVCAR-3 ovarian; 102% with NCI/ADR-RES ovarian.
As for `Cc1ccc2c(c1)Sc1c(ccc3ccccc13)N2`, the growth is 116% in the experiment on SK-MEL-2 melanoma; 72.8% in the experiment on EKVX NSCLC; 81.8% with SN12C renal; 60.1% with UO-31 renal; 127% in the experiment on TK-10 renal; 64.5% in the experiment with ACHN renal. Besides, the growth is 73.4% in the experiment with CAKI-1 renal; 91.7% in the experiment on A498 renal; 67.6% in the experiment with CCRF-CEM leukemia; 32.4% in the experiment on MOLT-4 leukemia; 50.4% in the experiment with RPMI-8226 leukemia; 72.3% with OVCAR-8 ovarian. For the same compound, the growth in the experiment on OVCAR-5 ovarian was 109%; in the experiment on OVCAR-4 ovarian, 73.5%; in the experiment on SK-OV-3 ovarian, 73.1%; in the experiment on IGROV1 ovarian it was 42.3%; in the experiment on OVCAR-3 ovarian, 70.8%; in the experiment on HS 578T breast it was 66.4%. In the experiment on NCI/ADR-RES ovarian, the growth is 57.3%.
Take `CCCCNC(=O)Oc1ccc2c(=O)c3sc4c(=O)c5ccccc5c(=O)c4c3c(=O)c2c1`: the growth in the experiment on SK-MEL-2 melanoma was -54.7% (active); with EKVX NSCLC, -77.7% (active); with SN12C renal it was -86.3% (active); in the experiment on UO-31 renal, -56.7% (active); in the experiment on TK-10 renal it was -95.2% (active); in the experiment with ACHN renal, -88.9% (active). For the same compound, the growth in the experiment on CAKI-1 renal was -75.4% (active); with A498 renal, -98.8% (active); in the experiment with CCRF-CEM leukemia it was -29.4% (active); in the experiment on MOLT-4 leukemia it was -44.4% (active); with RPMI-8226 leukemia, -41.9% (active); in the experiment with OVCAR-8 ovarian, -20.4% (active). In addition, the growth with OVCAR-5 ovarian is -73.6% (active); in the experiment on OVCAR-4 ovarian, -95.4% (active); in the experiment on SK-OV-3 ovarian it was -93.9% (active); in the experiment on IGROV1 ovarian, -25.6% (active); with OVCAR-3 ovarian, -69.5% (active); in the experiment on NCI/ADR-RES ovarian, -19.3% (active).
Turning to `N#C/C(=C\c1ccc(-c2ccccc2F)o1)c1nc(-c2ccco2)cs1`, the growth was 96.5% in the experiment with SK-MEL-2 melanoma; 67% with EKVX NSCLC; 96.7% in the experiment with SN12C renal; 68.8% with UO-31 renal; 65.2% with TK-10 renal; 90.4% in the experiment with ACHN renal. The growth in the experiment with CAKI-1 renal was 56.8%; in the experiment on A498 renal, 66.9%; in the experiment on CCRF-CEM leukemia it was 95%; in the experiment with MOLT-4 leukemia, 91.9%; in the experiment with RPMI-8226 leukemia it was 80.3%; with OVCAR-8 ovarian, 94.2%. Moreover, the growth is 78.2% in the experiment with OVCAR-5 ovarian; 19.6% with OVCAR-4 ovarian; 92.6% in the experiment on SK-OV-3 ovarian; 59.9% with IGROV1 ovarian; 89.6% in the experiment on OVCAR-3 ovarian; 98.5% in the experiment with HS 578T breast. Further, the growth with NCI/ADR-RES ovarian was 106%.
Consider `O=C(Cc1ccc(F)c(F)c1)Nc1cc(C2(C(F)(F)F)CC2)nn1Cc1ccccc1`, for which the growth was -32.9% (active) in the experiment on SK-MEL-2 melanoma; 6.62% (active) with EKVX NSCLC; 6.15% (active) with SN12C renal; -3.87% (active) in the experiment on UO-31 renal; 3.48% (active) with TK-10 renal; -13.2% (active) with ACHN renal. In addition, the growth in the experiment on CAKI-1 renal is -18.4% (active); with A498 renal, -34% (active); in the experiment with CCRF-CEM leukemia, 20.1%; in the experiment with MOLT-4 leukemia, 8.42% (active); in the experiment with RPMI-8226 leukemia, 3.57% (active); in the experiment with OVCAR-8 ovarian it was 6.55% (active). In addition, the growth in the experiment on OVCAR-5 ovarian is 2.55% (active); with OVCAR-4 ovarian, 10.2%; in the experiment on SK-OV-3 ovarian, -24.7% (active); in the experiment with IGROV1 ovarian, 30.3%; in the experiment on OVCAR-3 ovarian, 7.3% (active); with HS 578T breast it was -2.64% (active). Besides, the growth with NCI/ADR-RES ovarian was 4.36% (active).
As to `COc1cc(C2NC(=O)c3ccccc3N2)ccc1OCCCCCOc1c(OC)cc(C2=NOC(c3cc(OC)c(OC)c(OC)c3)C2)cc1OC` (centres undefined), the growth in the experiment on SK-MEL-2 melanoma was 76.9%; in the experiment on EKVX NSCLC it was 50.6%; with SN12C renal it was 92.6%; in the experiment with UO-31 renal, 69.2%; with TK-10 renal, 100%; in the experiment on ACHN renal, 41.3%. The growth with CAKI-1 renal was 89.2%; with A498 renal, 99.3%; in the experiment on CCRF-CEM leukemia, 44.8%; with MOLT-4 leukemia, 24.6%; in the experiment with RPMI-8226 leukemia, -22.2% (active); in the experiment on OVCAR-8 ovarian, 88.2%. Besides, the growth with OVCAR-5 ovarian is 103%; with OVCAR-4 ovarian, 28.8%; with SK-OV-3 ovarian, 93.8%; in the experiment on IGROV1 ovarian, 15.2%; in the experiment on OVCAR-3 ovarian, 78.6%; with HS 578T breast, 102%. Besides, the growth in the experiment on NCI/ADR-RES ovarian is 65%.
In the case of `COc1ccc(/C=N\NC(=O)c2cc(-c3ccc(Br)cc3)n(-c3ccc(S(N)(=O)=O)cc3)n2)cc1`, the growth in the experiment with SK-MEL-2 melanoma was 54.3%; in the experiment with EKVX NSCLC it was 61.2%; in the experiment on SN12C renal it was 63%; with UO-31 renal, 50.1%; in the experiment on TK-10 renal, 29.1%; with ACHN renal, 44.3%. Besides, the growth with CAKI-1 renal is 26.3%; in the experiment with A498 renal, -6.38% (active); in the experiment on CCRF-CEM leukemia it was 55.6%; with MOLT-4 leukemia, 62.3%; with RPMI-8226 leukemia, 61.1%; with OVCAR-8 ovarian, 72%. Besides, the growth with OVCAR-5 ovarian is 82.5%; in the experiment on OVCAR-4 ovarian it was 57.6%; with SK-OV-3 ovarian, 74.1%; in the experiment on IGROV1 ovarian it was 46.2%; with OVCAR-3 ovarian, 21.2%; in the experiment with HS 578T breast, 22.4%. The growth in the experiment on NCI/ADR-RES ovarian was 31.4%.
In the case of `CC(C)=C[C@@H]1c2c(c3ccccc3n(C)c2=O)O[C@H]2c3c(c4ccccc4n(C)c3=O)OC(C)(C)[C@@H]12`, the growth with SK-MEL-2 melanoma was 66.4%; in the experiment with EKVX NSCLC, 90.9%; with SN12C renal, 115%; with UO-31 renal, 63.1%; in the experiment on TK-10 renal, 123%; in the experiment on ACHN renal, 70.4%. Also, the growth in the experiment on CAKI-1 renal was 87.7%; in the experiment with A498 renal, 102%; in the experiment on CCRF-CEM leukemia, 46.6%; in the experiment with MOLT-4 leukemia, 39.5%; with RPMI-8226 leukemia, -36.8% (active); in the experiment on OVCAR-8 ovarian it was 90.4%. Besides, the growth was 98.7% with OVCAR-5 ovarian; 64.9% with OVCAR-4 ovarian; 118% in the experiment with SK-OV-3 ovarian; 91.9% in the experiment on OVCAR-3 ovarian; 93.2% with HS 578T breast; 75.4% in the experiment with NCI/ADR-RES ovarian.

The values are drawn from PubChem BioAssay (NCI).
